Here are results for eight compounds from PubChem BioAssay.

Structures are written as SMILES. Activity calls are given as the source filed them.

Test [1] can be described thus: E. coli DRC41 culture turbidity changes, primary screen, E. coli filamentation inducer project, strain DRC41, OD650, 48 h (AID 1152).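 Further: E. coli MC1000 strain DRC41 lacking acrAB efflux pump and sulA.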 The conditions noted are these: E. coli DRC41 (acrAB sulA), higher = more signal, called active from +8 up or from −8 down.
Test [2] can be described thus: small-molecule binders of probe aLefty1, primary screen, biochemical, small-molecule microarray, 635/667 nm fluorescence (AID 1153).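 Further: score merges spot fluorescence with signal-to-noise ratio from the scanned slide images.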 The note with it: higher = more signal.
The nature of test [3]: PSAC antagonists in infected red cells, primary screen, cell-based, P. falciparum Indochina, OD700, 1 h (AID 1154). The conditions noted are these: P. falciparum Indochina infected RBC osmotic lysis, higher = more signal, called active from +8 up or from −8 down.
The nature of test [4]: PSAC antagonists in infected red cells, primary screen, cell-based, P. falciparum Indochina, OD700, 2 h (AID 1155).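 Further: lysis reports solute entry through the parasite surface anion channel PSAC; channel blockers reduce lysis of infected cells.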 The note with it: P. falciparum Indochina infected erythrocytes, osmotic lysis OD700; higher = more signal, called active from +8 up or from −8 down.
Test [5] in a line: osmotic lysis modulators in infected erythrocytes, primary screen, PSAC antagonist project, cell-based, P. falciparum Indochina, OD700, 3 h (AID 1156). The conditions noted are these: higher = more signal, called active from +8 up or from −8 down.
Test [6] can be described thus: PSAC antagonists in infected red cells, primary screen, cell-based, P. falciparum Indochina, OD700, 18 h (AID 1157). The conditions noted are these: P. falciparum Indochina infected erythrocytes, osmotic lysis OD700, 18 h; higher = more signal, called active from +8 up or from −8 down.
A short description of test [7]: modulators of S6 phosphorylation in cells, primary screen, cell-based, A549, cytoblot, luminescence, serum-stimulated (AID 1158).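 Further: serum-stimulated A549 lung adenocarcinoma cells; signal is phosphorylated S6 detected by cytoblot immunostaining with HRP secondary.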 The conditions noted are these: A549 phospho-S6 cytoblot, 5 h, higher = more signal.
The target of test [8] is NADPH oxidase 2 (Homo sapiens) (UniProt P04839). The test can be described thus: NOX2-dependent H2O2 signal modulators, primary screen, NOX inhibitor project, cell-based, HEK293-NOX2, PMA-stimulated, Amplex Red fluorescence (AID 1159). Further: test concentration not given here. The conditions noted are these: 45 min, higher = more signal, called active from +8 up or from −8 down.
Sequence of NADPH oxidase 2 (Homo sapiens) (P04839 whole entry, looked up): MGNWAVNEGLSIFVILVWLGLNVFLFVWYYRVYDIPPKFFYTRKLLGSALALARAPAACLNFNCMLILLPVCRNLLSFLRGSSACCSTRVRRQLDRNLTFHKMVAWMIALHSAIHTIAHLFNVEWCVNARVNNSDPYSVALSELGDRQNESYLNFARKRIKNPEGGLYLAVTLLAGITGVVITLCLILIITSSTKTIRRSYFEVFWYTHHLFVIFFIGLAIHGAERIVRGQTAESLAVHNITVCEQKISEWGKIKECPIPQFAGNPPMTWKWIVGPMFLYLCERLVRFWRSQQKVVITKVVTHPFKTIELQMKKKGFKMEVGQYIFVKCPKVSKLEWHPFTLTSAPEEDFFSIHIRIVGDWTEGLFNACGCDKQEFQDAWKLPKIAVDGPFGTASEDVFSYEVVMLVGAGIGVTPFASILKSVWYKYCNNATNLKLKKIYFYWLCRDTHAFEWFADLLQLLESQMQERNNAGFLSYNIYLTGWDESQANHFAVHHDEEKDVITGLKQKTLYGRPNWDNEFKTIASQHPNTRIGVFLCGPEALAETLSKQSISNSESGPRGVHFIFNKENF
The target of test [9] is NADPH oxidase 4 (Homo sapiens) (UniProt Q9NPH5). The test can be described thus: NOX4-dependent H2O2 signal modulators, primary screen, NOX inhibitor project, cell-based, HEK293-NOX4, tetracycline-induced, Amplex Red fluorescence (AID 1160). The conditions noted are these: 45 min, higher = more signal, called active from +8 up or from −8 down.
Sequence of NADPH oxidase 4 (Homo sapiens) (Q9NPH5 whole entry, looked up): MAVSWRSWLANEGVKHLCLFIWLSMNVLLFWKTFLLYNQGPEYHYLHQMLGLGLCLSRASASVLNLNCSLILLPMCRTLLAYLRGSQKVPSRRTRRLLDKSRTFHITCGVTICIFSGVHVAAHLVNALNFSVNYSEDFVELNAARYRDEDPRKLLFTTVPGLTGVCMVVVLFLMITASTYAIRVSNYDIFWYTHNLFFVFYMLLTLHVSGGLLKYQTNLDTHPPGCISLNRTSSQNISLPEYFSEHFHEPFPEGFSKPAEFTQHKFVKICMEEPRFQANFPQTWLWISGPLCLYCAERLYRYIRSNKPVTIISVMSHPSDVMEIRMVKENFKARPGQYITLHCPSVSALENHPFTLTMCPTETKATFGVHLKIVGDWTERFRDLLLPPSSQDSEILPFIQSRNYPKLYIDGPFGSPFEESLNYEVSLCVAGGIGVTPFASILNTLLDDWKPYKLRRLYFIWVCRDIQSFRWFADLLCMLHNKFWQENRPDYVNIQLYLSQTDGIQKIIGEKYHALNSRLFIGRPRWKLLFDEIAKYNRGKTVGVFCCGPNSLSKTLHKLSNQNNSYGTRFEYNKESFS
The target of test [10] is NADPH oxidase 5 (Homo sapiens) (UniProt Q96PH1). The test can be described thus: NOX5-dependent H2O2 signal modulators, primary screen, NOX inhibitor project, cell-based, HEK293-NOX5, Amplex Red fluorescence (AID 1161). The conditions noted are these: HEK293-NOX5, ionomycin, 45 min, higher = more signal.
Sequence of NADPH oxidase 5 (Homo sapiens) (Q96PH1 whole entry, looked up): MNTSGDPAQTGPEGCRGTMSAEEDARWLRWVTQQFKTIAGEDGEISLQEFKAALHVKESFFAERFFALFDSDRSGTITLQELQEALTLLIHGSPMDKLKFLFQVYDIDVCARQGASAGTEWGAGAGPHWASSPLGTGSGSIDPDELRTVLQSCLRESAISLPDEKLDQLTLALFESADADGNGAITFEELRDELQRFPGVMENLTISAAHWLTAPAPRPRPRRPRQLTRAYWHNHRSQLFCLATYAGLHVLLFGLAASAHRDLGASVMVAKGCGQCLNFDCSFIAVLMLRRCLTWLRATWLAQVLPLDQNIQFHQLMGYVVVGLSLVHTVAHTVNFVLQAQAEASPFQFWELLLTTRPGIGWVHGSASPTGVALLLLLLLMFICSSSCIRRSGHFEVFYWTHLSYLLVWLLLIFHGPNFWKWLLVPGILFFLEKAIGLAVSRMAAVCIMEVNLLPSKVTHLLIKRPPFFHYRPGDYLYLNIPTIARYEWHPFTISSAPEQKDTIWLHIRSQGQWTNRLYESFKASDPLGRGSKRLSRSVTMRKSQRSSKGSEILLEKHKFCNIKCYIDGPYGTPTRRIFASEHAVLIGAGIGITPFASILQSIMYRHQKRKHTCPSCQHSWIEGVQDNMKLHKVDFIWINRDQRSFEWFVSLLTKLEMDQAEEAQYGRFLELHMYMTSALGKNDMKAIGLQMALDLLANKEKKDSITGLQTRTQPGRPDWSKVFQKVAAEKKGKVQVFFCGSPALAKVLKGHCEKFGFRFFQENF
Test [11] in a line: A549 cell viability effects, profiling panel, calcein-AM fluorescence, 48 h, basal (AID 1162). Further: test concentration not given here. The note with it: higher = more signal.
Test [12] in a line: adipocyte viability effects, profiling panel, cell-based, 3T3-L1 adipocytes, calcein-AM fluorescence, 48 h, basal (AID 1163). Further: test concentration not given here. The note with it: 3T3-L1 adipocytes viability, higher = more signal.
A short description of test [13]: HepG2 cell viability effects, profiling panel, calcein-AM fluorescence, 48 h, basal (AID 1164). Further: test concentration not given here. The note with it: higher = more signal.
A short description of test [14]: MM1S cell viability effects, profiling panel, calcein-AM fluorescence, 48 h, basal (AID 1165).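 Further: viability of MM1S multiple myeloma cells under basal unstimulated conditions; test concentration not given here.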 The conditions noted are these: higher = more signal.
Test [15] is described as follows: basal RPMI8226 viability, no added stimulus, profiling panel, cell-based, calcein-AM fluorescence, 48 h, PK04 Diversity Set (AID 1166).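 Further: cells grown under basal conditions without added stimulus; test concentration not given here.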 The note with it: RPMI8226 myeloma viability, higher = more signal.
A short description of test [16]: basal HepG2 mitochondrial membrane potential changes, profiling panel, cell-based, JC-1 fluorescence, 24 h, 100 nL compound (AID 1167). Further: test concentration not given here. The note with it: higher = more signal.
A short description of test [17]: basal 3T3-L1 adipocyte mitochondrial potential changes, profiling panel, cell-based, JC-1 fluorescence, 3T3-L1 adipocytes, 24 h, 100 nL compound (AID 1168). Further: test concentration not given here. The conditions noted are these: JC-1 mitochondrial fluorescence, higher = more signal, called active from +8 up or from −8 down.
Test [18] is described as follows: basal RPMI8226 mitochondrial membrane potential changes, profiling panel, cell-based, JC-1 fluorescence, 24 h, 100 nL compound (AID 1169). Further: test concentration not given here. The note with it: RPMI8226 myeloma, JC-1 mitochondrial potential fluorescence, higher = more signal.
A short description of test [19]: basal MM1S mitochondrial membrane potential changes, profiling panel, cell-based, JC-1 fluorescence, 24 h, 100 nL compound (AID 1170). Further: test concentration not given here. The conditions noted are these: higher = more signal.
Test [20] can be described thus: A549 lung cancer cell viability effects, profiling panel, resazurin fluorescence, 24 h, PK04 Diversity Set (AID 1171). Further: test concentration not given here. The conditions noted are these: higher = more signal, called active from +8 up or from −8 down.

In the case of `COc1ccc(C#Cc2ccc3c(c2)[C@]2(C(=O)N3)[C@H](C(=O)NC[C@H](O)c3ccccc3)[C@H]3C(=O)O[C@H](c4ccccc4)[C@H](c4ccccc4)N3[C@@H]2c2ccc(OCCO)cc2)cc1`, the z-score in [1] is -0.877 (inactive); in [3] it was 2.93 (inactive); in test [4], 1.97 (inactive); in test [5], -0.0845 (inactive); in test [6] it was 1.52 (inactive); in [7], -0.321. Moreover, the z-score in test [8] was 1.4 (inactive); in test [9], -1.22 (inactive); in test [10], 0.636; in test [11], 0.415; in [12], 1.17; in test [13] it was -0.425. Besides, the z-score in test [14] was -1.82; in test [15], -1.07; in test [16] it was -1.51; in test [17], 2.53 (inactive); in test [18], -1.04; in test [19], -0.733. Moreover, the z-score in [20] was -0.171 (inactive). Also, in [2], the composite z-score is 0.0711.
For the compound `COCCOC(=O)N1C(=O)[C@@]2(c3cc(C#Cc4ccc(OC)cc4)ccc31)[C@H](C(=O)N1CCN(c3ncccn3)CC1)[C@H]1C(=O)O[C@H](c3ccccc3)[C@H](c3ccccc3)N1[C@@H]2c1ccc(O)cc1`, the z-score in test [1] was 0.831 (inactive); in test [3] it was 1.39 (inactive); in [4] it was -0.306 (inactive); in [5], -0.119 (inactive); in test [6], -0.541 (inactive); in [7], 1.59. In addition, the z-score in test [8] was 0.586 (inactive); in [9], 0.19 (inactive); in [10] it was 1.98; in [11] it was 1.23; in [12], 1.26; in test [13], 0.986. Besides, the z-score in test [14] is 0.973; in test [15], 0.806; in test [16] it was -0.013; in [17] it was 2.2 (inactive); in [18], 0.157; in test [19] it was 0.193. In addition, in test [20], the z-score was 1.31 (inactive). Moreover, the composite z-score in test [2] amounted to 0.0773.
Take `[N-]=[N+]=NCc1ccccc1C[C@]1(C(=O)NCC(O)CO)N=C(c2ccc(OCCCO)cc2)O[C@H]1c1ccccc1N=[N+]=[N-]` (stereo not given in full): the z-score was 0.801 (inactive) in test [1]; 31.1 (active) in test [3]; 32.2 (active) in test [4]; 2.92 (inactive) in test [5]; 3.93 (inactive) in test [6]; 0.828 in test [7]. Moreover, the z-score was -0.689 (inactive) in test [8]; -0.154 (inactive) in test [9]; -1.77 in test [10]; -0.13 in [11]; 1.27 in test [12]; -0.35 in [13]. Moreover, the z-score in test [14] was -1.09; in [15] it was -1.11; in test [16] it was 0.0849; in test [17], 1.19 (inactive); in [18], -0.893; in [19], -0.384. Further, the z-score in [20] was 0.0953 (inactive). The compound also yielded a composite z-score in test [2] of 0.12.
As for `COc1ccc([Si](C)(C)[C@@H]2[C@@H](CC(=O)N(CCO)Cc3ccccc3)O[C@]3(C(=O)N(C)c4ccccc43)[C@H]2C)cc1`, the z-score in test [1] is -0.733 (inactive); in test [3] it was 11.8 (active); in test [4], 2.07 (inactive); in test [5] it was -0.87 (inactive); in [6] it was 0.57 (inactive); in test [7] it was 0.388. Further, the z-score in test [8] was 0.406 (inactive); in test [9] it was 0.965 (inactive); in [10], -1.21; in test [11] it was -0.664; in [12] it was 0.349; in [13], -1.58. Also, the z-score in [14] is -2.68; in test [15], -3.74; in [16] it was -0.494; in test [17], -1.44 (inactive); in test [18], -1.12; in test [19] it was -0.319. For the same compound, the z-score in test [20] is -1.78 (inactive). This compound yielded a composite z-score in test [2] of 0.31.
In the case of `CC1CC/C=C\[C@H]2OC34C=CCN(Cc5ccccc5)C(=O)[C@H]3N(CCCCCO)C(=O)[C@@H]4C2C(=O)O1` (stereo not given in full), the z-score in test [1] was -0.94 (inactive); in [3] it was -0.365 (inactive); in [4] it was -0.0369 (inactive); in test [5], -0.692 (inactive); in test [6], -0.0374 (inactive); in test [7], -0.689. Also, the z-score in test [8] was 0.852 (inactive); in test [9], -0.14 (inactive); in test [10] it was 1.34; in [11], 0.482; in test [12] it was 0.449; in test [13] it was -0.069. Besides, the z-score in [14] was 1.51; in test [15] it was 0.599; in [16] it was 0.647; in test [17] it was -0.478 (inactive); in test [18], -0.514; in test [19], 1.12. Further, the z-score in test [20] was 0.374 (inactive). In [2], the composite z-score is -0.326.
With `CCCN1C(=O)[C@@]2(CCC(=O)OC(C)(C)C)N=C(c3ccc(OCCCO)cc3)O[C@H]2c2ccccc21`, the z-score is 0.42 (inactive) in test [1]; 35.9 (active) in [3]; 37.4 (active) in [4]; 3.51 (inactive) in [5]; 9.08 (active) in [6]; 0.237 in [7]. Moreover, the z-score in test [8] was -2.74 (inactive); in [9], -0.665 (inactive); in test [10] it was -1.96; in [11], -1.32; in test [12], 1.24; in [13], -2.09. In addition, the z-score was -3.47 in test [14]; -4.43 in test [15]; 0.6 in test [16]; 2.43 (inactive) in test [17]; -1.26 in [18]; -0.421 in [19]. In addition, the z-score in test [20] is -0.778 (inactive). The composite z-score in [2] is -0.358.
As to `CCCCCN1CC=CC23O[C@@H]4/C=C\CCCOC(=O)C4[C@H]2C(=O)N(CCCCCCO)[C@@H]3C1=O` (stereo not given in full), the z-score in test [1] is 2.24 (inactive); in [3], 2.25 (inactive); in test [4], 0.753 (inactive); in test [5] it was -0.387 (inactive); in test [6], 0.158 (inactive); in test [7], 5.32. Besides, the z-score in test [8] was 0.876 (inactive); in [9] it was 0.243 (inactive); in test [10], 1.75; in test [11], 1.26; in [12], 2.1; in test [13], 1.54. The z-score is 1.37 in test [14]; 1.97 in [15]; 0.482 in test [16]; -0.462 (inactive) in test [17]; 0.521 in test [18]; -1.09 in [19]. Moreover, the z-score in test [20] was 0.4 (inactive). Also, in test [2], the composite z-score was -0.146.
As for `COC(=O)[C@@]1(Cc2ccccc2)[C@H]2c3cc(C(=O)N4CCCC4)n(Cc4ccc(C)o4)c3C[C@H]2CN1C(=O)c1ccccc1`, the z-score is -1.71 (inactive) in test [1]; 1.63 (inactive) in test [3]; 0.547 (inactive) in test [4]; 0.278 (inactive) in [5]; 0.52 (inactive) in test [6]; -0.504 in test [7]. In addition, the z-score in [8] was -0.254 (inactive); in test [9], -0.867 (inactive); in [10], -1.17; in [11] it was -1.25; in test [12] it was 0.726; in test [13], 0.252. Besides, the z-score in test [14] was -1.47; in [15], -2.33; in test [16] it was 1.78; in [17], -0.753 (inactive); in [18], -1.02; in test [19] it was -0.449. Besides, in test [20], the z-score was -0.646 (inactive). This compound displayed a composite z-score in test [2] of 0.198.
